From PubChem BioAssay (EPA / NIEHS) come the findings set out here.

Active and inactive are the calls of the source. The calls were made as follows: active = hit-call score of the fitted dose curve at least 0.9, where 1 is the maximum; inactive = score below 0.9.

Read-out in this test: Decorin, DCN (gene 1634)
Put plainly: BSK_MyoF_Decorin: BioMAP Diversity Plus: MyoF Assay for Decorin Biomarker Activity (AID 2284265). The settings on record: primary human lung fibroblasts. As for the experimental part: BSK_MyoF is a cell-based, multiplexed-readout assay that uses lung fibroblasts, […], with measurements taken at 24 hours after chemical dosing in a microplate: 96-well plate.BSK_MyoF_Decorin is an assay component measured in the BSK_MyoF assay. It measures Decorin antibody related to regulation of gene expression using ELISA technology.Data from the assay component BSK_MyoF_Decorin was analyzed at the endpoint, BSK_MyoF_Decorin, in the positive analysis fitting direction relative to DMSO as the negative control and baseline of activity. Using a type of binding reporter, gain or loss-of-signal activity can be used to understand protein changes. To generalize the intended target to other relatable targets, this assay endpoint is annotated to the 'cell adhesion molecules' intended target family, where the subfamily is 'decorin'.
The levels of cell surface (or secreted, indicated by the prefix "s") biomarker endpoints were measured by ELISA. Overt cytotoxicity to cells in confluent adherent cultures (all systems other than the BT system) was assessed by measuring total protein levels using sulforhodamine B (SRB) staining in parallel cultures at the time of biomarker measurements, indicated as SRB endpoints. For proliferation assays for adherent cell types, individual cell types are cultured at sub-confluence and relative cell numbers quantified by SRB staining at time points optimized for each system (48 h: 3C and CASM3C systems; 72 h: BT and HDF3CGF systems; 96 h: SAg system). SRB was performed by staining cells with 0.1% SRB after fixation with 10% TCA and reading wells at 560 nm.Viability and proliferation of PBMC (T cells) was quantified by Alamar Blue reduction for the SAg and BT systems. For PBMC viability (referred to as PBMC Cytotoxicity within the assay endpoint names), cells were plated (75,000/well in a 96-well plate) and then chemical samples added for 1 h before addition of activators, SEB and TSST-1 (20 ng/mL final concentration each). Cells were incubated for 90 h. Then, Alamar Blue (20 uL/well) (Invitrogen, Cat DAL1100) was added for 6 h, and the plates were read with a fluorescence microplate reader at 546/580 nm (excitation/emission). For PBMC proliferation, cells were plated and activated as above but incubated for only 16 h prior to addition of Alamar Blue. Plates were read after 6 h.
With `O=P1(NCCCl)OCCCN1CCCl` (stereo not given), the result was inactive.

Regarding `O=c1[nH]c(Cl)c(Cl)cc1Cl`, the result was inactive.

In the case of `CC1(C)[C@H](C(=O)O[C@H](C#N)c2cccc(Oc3ccccc3)c2)[C@@H]1C=C(Br)Br`, the result was inactive.

Regarding `CC(C)(C)C(=O)CCl`, the outcome was inactive.

For `O=[N+]([O-])C=Cc1ccccc1`, the outcome was inactive.

Consider `C=CC(=O)OCC(CC)CCCC` (stereo not given), for which the AC50 was 0.016 µM (active).

Take `O=C1C(Cl)=C(Cl)C(=O)C(Cl)=C1Cl`: the result was inactive.

On to `CC(C)(C)C(O)C(Oc1ccc(-c2ccccc2)cc1)n1cncn1` (stereo not given), for which the AC50 was 36.5 µM (active).

`O=c1c2ccccc2c(=O)c2c1cc(Cl)c1[nH]c3c([nH]c12)c(Cl)cc1c(=O)c2ccccc2c(=O)c13`: the result was inactive.

Turning to `CNC(=O)Oc1cc(C)c(SC)c(C)c1`, the outcome was inactive.

As for `Nc1ccc(-c2ccc(N)c(N)c2)cc1N`, the result was inactive.

`CC(C)CCCCCCCOP(=O)(Oc1ccccc1)Oc1ccccc1`: the AC50 is 8.75 µM (active).

Consider `C=CCN(CC=C)C(=O)C(Cl)Cl`, for which the result was inactive.

Regarding `Cc1ccc(OP(=O)(Oc2ccc(C)cc2)Oc2ccc(C)cc2)cc1` (tested in a mixture with another compound), the result was inactive.

In the case of `O=C(O)CCCc1ccc(N(CCCl)CCCl)cc1`, the result was inactive.

For `Oc1cc(Cl)ccc1Cl`, the result was inactive.

With `CC(C)(c1cc(Cl)c(O)c(Cl)c1)c1cc(Cl)c(O)c(Cl)c1`, the result was inactive.

Turning to `O=S(=O)(c1ccccc1)c1ccccc1`, the outcome was inactive.

On to `CC(=O)/C=C/c1ccccc1`, for which the result was inactive.

For the compound `CCCOC(=O)c1ccccc1C(=O)OCCC`, the result was inactive.

Regarding `CCc1cc(C)cc(CC)c1-c1c(OC(=O)C(C)(C)C)n2n(c1=O)CCOCC2`, the outcome was inactive.

Regarding `O=C1C=CC(=O)C=C1`, the outcome was inactive.

As for `Clc1ccc(-c2ccccc2)cc1`, the result was inactive.

For the compound `CC(C)CCCCCCCOC(=O)c1ccccc1C(=O)OCCCCCCCC(C)C`, the outcome was inactive.

For the compound `CCC(C)c1cc([N+](=O)[O-])cc([N+](=O)[O-])c1OC(=O)C=C(C)C` (stereo not given), the AC50 is 20 µM (active).

Turning to `COCC(=O)N(c1c(C)cccc1C)N1CCOC1=O`, the outcome was inactive.

With `COC(C)(C)CCC[C@H](C)C/C=C/C(C)=C/C(=O)OC(C)C`, the result was inactive.

Regarding `CCCCCCCCCCCC#N`, the result was inactive.

As for `c1ccc(Nc2ccc3ccccc3c2)cc1`, the result was inactive.

For `CC(C)COP(=O)(OCC(C)C)OCC(C)C`, the outcome was inactive.
